What all share (experiment): cell viability relative to vehicle control; higher = less cytotoxic
What all share (conditions): 10 µM

Assay [1] has as its system K562. In short, it runs like this: (§1)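 Four leukaemia lines, as CRISPR-edited mutant clones and isogenic wild-type clones, were tested against Selleck bioactive, kinase and epigenetic probe libraries after removal of identity-inconsistent compounds. Cells were exposed to a single 10 µM dose for 48 h, and CellTiter-Glo luminescence was then read. Viability was calculated relative to the on-plate vehicle control.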

Assay [2] relates to MARIMO. In short, it runs like this: as §1
Assay [3] deals with MOLM14. In short, it runs like this:
as §1

In assay [4] the test system is OCI-AML2. In short, it runs like this: as §1

Consider 10 compounds from the supplement of paper PMC10981050.

Values joined by “and” are separate entries in the source; they are usually repeats but may differ in a detail not shown here. Equal values may be shown once. Where a name gives a salt, the structure may show the parent alone.

The term cell viability denotes a read-out of living cells in per cent, often relative to untreated cells. `CN1CCC[C@@H]1CCO[C@](C)(c1ccccc1)c1ccc(Cl)cc1` [Clemastine Fumarate]: the cell viability in assay [1] (SRSF2 genotype: SRSF2 P95H/wt) is 83.6% and 82.3%; in assay [1] (SRSF2 genotype: SRSF2 wt/wt), 81.6%; in assay [2] (SRSF2 genotype: SRSF2 P95H/wt) it was 74.2%; in assay [2] (SRSF2 genotype: SRSF2 wt/wt), 77.3%; in assay [3] (SRSF2 genotype: SRSF2 P95H/wt), 71.3%; in assay [3] (SRSF2 genotype: SRSF2 wt/wt), 78.4%. The cell viability in assay [4] (SRSF2 genotype: P95H/wt) amounted to 81.7%; in assay [4] (SRSF2 genotype: wt/wt), 78.8%.

On to `CC(C)CC(CC(=O)NO)C(=O)N[C@@H](Cc1ccc2ccccc2c1)C(=O)N[C@@H](C)C(=O)NCCN` (stereo not given in full), for which the cell viability in assay [1] (SRSF2 genotype: SRSF2 P95H/wt) worked out at 105%; in assay [1] (SRSF2 genotype: SRSF2 wt/wt), 110%; in assay [2] (SRSF2 genotype: SRSF2 P95H/wt), 112%; in assay [2] (SRSF2 genotype: SRSF2 wt/wt) it was 109%; in assay [3] (SRSF2 genotype: SRSF2 P95H/wt), 99.1%; in assay [3] (SRSF2 genotype: SRSF2 wt/wt) it was 104%. Besides, the cell viability in assay [4] (SRSF2 genotype: P95H/wt) came to 110%; in assay [4] (SRSF2 genotype: wt/wt), 106%.

Take `CCCC(CCC)C(=O)O` [Valproic acid]: the cell viability in assay [1] (SRSF2 genotype: SRSF2 P95H/wt) is 95.5% and 98.3%; in assay [1] (SRSF2 genotype: SRSF2 wt/wt), 106%; in assay [2] (SRSF2 genotype: SRSF2 P95H/wt), 103%; in assay [2] (SRSF2 genotype: SRSF2 wt/wt) it was 100%; in assay [3] (SRSF2 genotype: SRSF2 P95H/wt) it was 102%; in assay [3] (SRSF2 genotype: SRSF2 wt/wt) it was 102%. For the same compound, the cell viability in assay [4] (SRSF2 genotype: P95H/wt) was found to be 102%; in assay [4] (SRSF2 genotype: wt/wt), 95.7%.

As for `Nc1nc2c(ncn2COC(CO)CO)c(=O)[nH]1` [Ganciclovir], the cell viability in assay [1] (SRSF2 genotype: SRSF2 P95H/wt) was 105% and 99.9%; in assay [1] (SRSF2 genotype: SRSF2 wt/wt), 106%; in assay [2] (SRSF2 genotype: SRSF2 P95H/wt), 100%; in assay [2] (SRSF2 genotype: SRSF2 wt/wt), 108%; in assay [3] (SRSF2 genotype: SRSF2 P95H/wt) it was 112%; in assay [3] (SRSF2 genotype: SRSF2 wt/wt), 104%. Moreover, the cell viability amounted to 91.1% in assay [4] (SRSF2 genotype: P95H/wt) and 104% in assay [4] (SRSF2 genotype: wt/wt).

`CC[C@H]1[C@@H](O)[C@@H]2[C@H](CC[C@]3(C)[C@@H]([C@H](C)CCC(=O)O)CC[C@@H]23)[C@@]2(C)CC[C@@H](O)C[C@@H]12` [Obeticholic Acid]: the cell viability is 106% and 109% in assay [1] (SRSF2 genotype: SRSF2 P95H/wt); 102% in assay [1] (SRSF2 genotype: SRSF2 wt/wt); 107% in assay [2] (SRSF2 genotype: SRSF2 P95H/wt); 105% in assay [2] (SRSF2 genotype: SRSF2 wt/wt); 103% in assay [3] (SRSF2 genotype: SRSF2 P95H/wt); 105% in assay [3] (SRSF2 genotype: SRSF2 wt/wt). Also, the cell viability in assay [4] (SRSF2 genotype: P95H/wt) turned out to be 107%; in assay [4] (SRSF2 genotype: wt/wt), 110%.

With `COC1C(O)C(O)C(O)C(O)C1O` (stereo not given) [Sequoyitol], the cell viability is 102% and 107% in assay [1] (SRSF2 genotype: SRSF2 P95H/wt); 110% in assay [1] (SRSF2 genotype: SRSF2 wt/wt); 110% in assay [2] (SRSF2 genotype: SRSF2 P95H/wt); 99.1% in assay [2] (SRSF2 genotype: SRSF2 wt/wt); 105% in assay [3] (SRSF2 genotype: SRSF2 P95H/wt); 109% in assay [3] (SRSF2 genotype: SRSF2 wt/wt). In addition, the figures for the cell viability in assay [4] (SRSF2 genotype: P95H/wt) and in assay [4] (SRSF2 genotype: wt/wt) were 99.7% and 106%, respectively.

Regarding `Cc1cc(C)nc(SCC(=O)Nc2ncc(Cc3cccc4ccccc34)s2)n1`, the cell viability in assay [1] (SRSF2 genotype: SRSF2 P95H/wt) was 79.2% and 84.5%; in assay [1] (SRSF2 genotype: SRSF2 wt/wt) it was 75.5%; in assay [2] (SRSF2 genotype: SRSF2 P95H/wt), 78.5%; in assay [2] (SRSF2 genotype: SRSF2 wt/wt), 86.9%; in assay [3] (SRSF2 genotype: SRSF2 P95H/wt), 41.1%; in assay [3] (SRSF2 genotype: SRSF2 wt/wt) it was 42.4%. Also, the cell viability in assay [4] (SRSF2 genotype: P95H/wt) was found to be 61.4%; in assay [4] (SRSF2 genotype: wt/wt), 66.4%.

Consider `COc1cc2c(c(OC)c1OC)-c1c(cc3c(c1OC)OCO3)CC(C)C(C)C2` (stereo not given) [Schisandrin B], for which the cell viability in assay [1] (SRSF2 genotype: SRSF2 P95H/wt) was 76.4% and 76%; in assay [1] (SRSF2 genotype: SRSF2 wt/wt), 74.8%; in assay [2] (SRSF2 genotype: SRSF2 P95H/wt), 71.8%; in assay [2] (SRSF2 genotype: SRSF2 wt/wt), 86%; in assay [3] (SRSF2 genotype: SRSF2 P95H/wt), 73%; in assay [3] (SRSF2 genotype: SRSF2 wt/wt) it was 76.2%. The figures for the cell viability in assay [4] (SRSF2 genotype: P95H/wt) and in assay [4] (SRSF2 genotype: wt/wt) were 90.8% and 84.9%, respectively.

Regarding `CN(C)CCSSCCNC(=O)C1CCN(C(=O)CSc2ccc(Cl)cc2)CC1`, the cell viability was 82% and 85.7% in assay [1] (SRSF2 genotype: SRSF2 P95H/wt); 81.6% in assay [1] (SRSF2 genotype: SRSF2 wt/wt); 68% in assay [2] (SRSF2 genotype: SRSF2 P95H/wt); 86.9% in assay [2] (SRSF2 genotype: SRSF2 wt/wt); 91.8% in assay [3] (SRSF2 genotype: SRSF2 P95H/wt); 95.1% in assay [3] (SRSF2 genotype: SRSF2 wt/wt). Moreover, the cell viability in assay [4] (SRSF2 genotype: P95H/wt) was determined as 89.8%; in assay [4] (SRSF2 genotype: wt/wt), 79.5%.

As to `CCOC(=O)/C=C\C(=O)OCC` [Diethylmaleate], the cell viability in assay [1] (SRSF2 genotype: SRSF2 P95H/wt) is 102% and 96.1%; in assay [1] (SRSF2 genotype: SRSF2 wt/wt), 99.8%; in assay [2] (SRSF2 genotype: SRSF2 P95H/wt), 97.5%; in assay [2] (SRSF2 genotype: SRSF2 wt/wt), 109%; in assay [3] (SRSF2 genotype: SRSF2 P95H/wt) it was 104%; in assay [3] (SRSF2 genotype: SRSF2 wt/wt), 105%. For the same compound, the cell viability amounted to 98.9% in assay [4] (SRSF2 genotype: P95H/wt) and 111% in assay [4] (SRSF2 genotype: wt/wt).
